Data reported in PubChem BioAssay (Tox21).
Values joined by “and” are separate entries in the source; they are usually repeats but may differ in a detail not shown here. Equal entries are not always repeated. Unmarked numbers belong to inactive results. Results filed as inconclusive are left out. Where a call stands in place of a potency, no number is given. Active and inactive are the calls of the source. Unless noted, the call rests on the fitted dose curve; in most records, active means well fitted curve in the direction sought with a large enough effect in the repeat runs; inconclusive means weak or mixed curves; inactive means no such curve, though single readings can be large; an effect the other way counts as inactive or inconclusive.

Key:
[1] = biological target: Estrogen receptor beta (Homo sapiens) (UniProt Q92731); assay: qHTS assay to identify small molecule antagonists of the estrogen receptor beta (ER-beta) signaling pathway (AID 1259378; active means well fitted inhibition curve with a large enough effect in the signal ratio in the repeat runs, not every such curve was filed as active; the % refers to the signal ratio; further: potency means the concentration at half of the fitted maximal effect)
Chain of Estrogen receptor beta (Homo sapiens) (Q92731 whole entry, looked up): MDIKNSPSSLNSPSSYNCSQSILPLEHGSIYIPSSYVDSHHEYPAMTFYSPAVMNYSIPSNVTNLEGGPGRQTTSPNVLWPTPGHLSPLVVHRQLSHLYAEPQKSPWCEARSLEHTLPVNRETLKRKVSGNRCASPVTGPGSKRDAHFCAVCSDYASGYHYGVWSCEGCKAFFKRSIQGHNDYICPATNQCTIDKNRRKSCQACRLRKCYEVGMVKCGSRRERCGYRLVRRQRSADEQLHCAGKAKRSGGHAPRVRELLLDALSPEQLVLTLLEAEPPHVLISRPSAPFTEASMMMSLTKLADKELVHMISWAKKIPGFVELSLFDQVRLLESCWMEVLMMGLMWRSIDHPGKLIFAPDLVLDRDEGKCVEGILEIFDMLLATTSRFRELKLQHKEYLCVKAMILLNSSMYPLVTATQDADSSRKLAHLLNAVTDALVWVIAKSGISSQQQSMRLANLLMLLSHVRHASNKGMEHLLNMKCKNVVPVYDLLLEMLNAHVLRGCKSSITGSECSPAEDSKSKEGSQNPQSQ
How it was run: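 ER-beta-UAS-bla HEK293T (GripTite) cells in 2% charcoal-stripped FBS medium were preincubated 6 hr at 37C, dosed with compound, then stimulated with 1 nM E2 (final) for 16 hr; beta-lactamase reporter read by B/G FRET fluorescence after 2 hr substrate loading.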

[2] = qHTS assay to identify small molecule agonists of the androgen receptor (AR) signaling pathway in the presence of an antagonist - cell viability counter screen (AID 1259379);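 further: MDA-kb2 human breast cancer cells carrying an MMTV luciferase reporter; series mostly up to about 92 µM; nearly all actives have a fitted effect of over 25% in size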
How it was run: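 Each compound was tested at 15 concentrations on MDA-kb2 cells in the presence of 3.0uM nilutamide. Viability was measured by CellTiter-Fluor fluorescence after a 16 hr incubation at 37C in a CO2-free atmosphere.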

[3] = qHTS assay to identify small molecule agonists of the estrogen receptor beta (ER-beta) signaling pathway - cell viability counter screen (AID 1259380); further: nearly all actives have a fitted effect of over 30% in size; further: potency means the concentration at half of the fitted maximal effect
How it was run: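 Compounds dissolved in DMSO were pin-transferred onto ER-beta-UAS-bla HEK293T cells that had settled 6 hr, and exposure ran 16 hr at 37C. Following the reporter read, CellTiter-Glo luminescence after 30 min at room temperature indicated cytotoxicity.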

[4] = qHTS assay to identify small molecule antagonists of the estrogen receptor beta (ER-beta) signaling pathway - cell viability counter screen (AID 1259382); further: nearly all actives have a fitted effect of over 55% in size; further: potency means the concentration at half of the fitted maximal effect
How it was run: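 CellTiter-Glo ATP luminescence measured after the LiveBLAzer read in the same wells; ER-beta-UAS-bla HEK293T cells, 16 hr compound treatment with 1nM 17-beta-estradiol agonist at 37C, 5% CO2.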

[5] = biological target: Estrogen receptor (Homo sapiens) (UniProt P03372); assay: qHTS assay to identify small molecule agonists of the estrogen receptor alpha (ER-alpha) signaling pathway in the presence of an antagonist (AID 1259383; calls by dose curve; further: top concentration of the series differs between compounds; nearly all actives have a fitted effect of over 15% in size)
Chain of Estrogen receptor (Homo sapiens) (P03372 whole entry, looked up): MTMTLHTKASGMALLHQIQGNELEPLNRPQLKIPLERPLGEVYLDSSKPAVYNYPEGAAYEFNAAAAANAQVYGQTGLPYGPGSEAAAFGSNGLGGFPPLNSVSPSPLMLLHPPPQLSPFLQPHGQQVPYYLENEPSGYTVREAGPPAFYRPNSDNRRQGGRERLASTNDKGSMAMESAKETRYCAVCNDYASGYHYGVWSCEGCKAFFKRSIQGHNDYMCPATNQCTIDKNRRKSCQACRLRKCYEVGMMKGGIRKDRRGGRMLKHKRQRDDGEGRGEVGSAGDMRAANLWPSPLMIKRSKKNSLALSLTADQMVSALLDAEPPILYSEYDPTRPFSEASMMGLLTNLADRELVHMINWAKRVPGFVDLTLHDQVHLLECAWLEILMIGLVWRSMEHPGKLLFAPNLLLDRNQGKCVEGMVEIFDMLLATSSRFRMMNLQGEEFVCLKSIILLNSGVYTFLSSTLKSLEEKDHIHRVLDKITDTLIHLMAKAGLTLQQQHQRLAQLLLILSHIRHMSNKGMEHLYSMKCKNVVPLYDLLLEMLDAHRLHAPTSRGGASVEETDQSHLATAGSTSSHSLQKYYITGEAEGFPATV
How it was run: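 Luminescent ERE-luciferase reporter, VM7Luc4E2 cells (endogenous ER-alpha); 10.0nM ICI-182,780 final; 15-point compound titration; 22hr at 37C; ONE-Glo, 30min RT.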

[6] = qHTS assay to identify small molecule agonists of the estrogen receptor alpha (ER-alpha) signaling pathway in the presence of an antagonist - cell viability counter screen (AID 1259386);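 further: series mostly up to about 92 µM; cells exposed to compounds for 22 h at 37 °C before the viability read; nearly all actives have a fitted effect of over 30% in size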
How it was run: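 Using estrogen-depleted VM7Luc4E2 cells, the 15-concentration compound series was applied together with 10.0nM ICI-182,780 and incubated 22hr at 37C/5% CO2. Cell viability was then scored by CellTiter-Fluor.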

[7] = biological target: Progesterone receptor (Homo sapiens) (UniProt P06401); assay: qHTS assay to identify small molecule agonists of the progesterone receptor (PR) signaling pathway (AID 1346784; calls by dose curve; further: nearly all actives have a fitted effect of over 30% in size)
Chain of Progesterone receptor (Homo sapiens) (P06401 whole entry, looked up): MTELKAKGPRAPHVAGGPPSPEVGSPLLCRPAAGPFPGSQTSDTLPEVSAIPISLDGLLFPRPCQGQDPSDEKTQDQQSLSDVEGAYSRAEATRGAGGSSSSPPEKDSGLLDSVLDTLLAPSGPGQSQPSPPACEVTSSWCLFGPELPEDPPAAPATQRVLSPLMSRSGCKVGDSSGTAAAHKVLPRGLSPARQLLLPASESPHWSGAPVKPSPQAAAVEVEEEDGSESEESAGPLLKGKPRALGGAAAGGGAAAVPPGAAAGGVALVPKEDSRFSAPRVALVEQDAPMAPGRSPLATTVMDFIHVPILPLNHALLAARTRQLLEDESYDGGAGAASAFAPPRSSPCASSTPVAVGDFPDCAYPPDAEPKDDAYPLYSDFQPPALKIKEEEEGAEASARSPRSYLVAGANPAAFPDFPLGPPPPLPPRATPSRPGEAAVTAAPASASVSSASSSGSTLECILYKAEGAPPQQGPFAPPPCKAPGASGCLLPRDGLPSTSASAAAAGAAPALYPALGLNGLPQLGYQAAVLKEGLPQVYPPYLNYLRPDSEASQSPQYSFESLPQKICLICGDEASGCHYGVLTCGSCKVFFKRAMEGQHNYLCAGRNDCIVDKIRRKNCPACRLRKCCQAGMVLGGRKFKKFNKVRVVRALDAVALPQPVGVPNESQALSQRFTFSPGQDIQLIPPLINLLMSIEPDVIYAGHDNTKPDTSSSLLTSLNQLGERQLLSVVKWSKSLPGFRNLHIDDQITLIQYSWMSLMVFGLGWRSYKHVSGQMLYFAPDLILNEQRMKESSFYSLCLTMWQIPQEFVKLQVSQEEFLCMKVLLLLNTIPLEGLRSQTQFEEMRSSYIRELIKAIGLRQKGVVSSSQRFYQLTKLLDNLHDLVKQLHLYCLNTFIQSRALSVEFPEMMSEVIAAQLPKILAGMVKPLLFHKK
How it was run: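 Seed PR-UAS-bla HEK 293T cells (2% charcoal-stripped FBS), incubate 6 hr at 37C; add compounds in DMSO, 16 hr at 37C; add LiveBLAzer B/G substrate, 2 hr RT; read fluorescence intensity.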

[8] = biological target: Progesterone receptor (Homo sapiens) (UniProt P06401); assay: qHTS assay to identify small molecule antagonists of the progesterone receptor (PR) signaling pathway (AID 1346795; active means well fitted inhibition curve with a large enough effect in the signal ratio in the repeat runs, not every such curve was filed as active; the % refers to the signal ratio)
How it was run: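 Screening used a GripTite HEK293T line with PR-responsive UAS-beta-lactamase. Cells were challenged with compound in the presence of 1 nM R5020 final for 16 hr at 37C; B/G FRET substrate, 2 hr room temperature, fluorescence.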

[9] = qHTS assay to identify small molecule antagonists of the progesterone receptor (PR) signaling pathway - cell viability counter screen (AID 1346798); further: nearly all actives have a fitted effect of over 50% in size; further: potency means the concentration at half of the fitted maximal effect
How it was run: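 Measures cytotoxicity in parallel with the PR antagonist reporter read: HEK293T PR-UAS-bla cells get compound and R5020 for 16 hr, and remaining viable cells are quantified by CellTiter-Glo luminescence.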

[10] = qHTS assay to identify small molecule agonists of the progesterone receptor (PR) signaling pathway - cell viability counter screen (AID 1346799; calls by dose curve; further: nearly all actives have a fitted effect of over 45% in size)
How it was run: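 Using the same plates as the PR reporter screen, HEK293T PR-UAS-bla cells received compounds for 16 hr at 37C and were then lysed with CellTiter-Glo; luminescence was read 30 min later at room temperature.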

[11] = qHTS assay to identify small molecule antagonists of the TGF-beta/Smad signaling pathway - cell viability counter screen (AID 1346824); further: nearly all actives have a fitted effect of over 50% in size
How it was run: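 SBE-bla HEK 293T cells were plated overnight at 37 C, then given compounds in DMSO plus TGF-beta1 (added as 0.25 ng/mL solution) for 5 hr. After the bla read, CellTiter-Glo was added to the same wells and luminescence read after 30 min at room temperature.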

[12] = qHTS assay to identify small molecule agonists of the TGF-beta/Smad signaling pathway - cell viability counter screen (AID 1346829); further: top concentration of the series differs between compounds; nearly all actives have a fitted effect of over 45% in size
How it was run: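 Same-well cytotoxicity: CellTiter-Glo added after the 2 hr room-temperature beta-lactamase substrate step, luminescence measured 30 min later; cells had 5 hr of compound at 37 C.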

[13] = qHTS assay to identify small molecule agonists of the TGF-beta/Smad signaling pathway (AID 1346859; active means well fitted activation curve with a large enough effect in the signal ratio in the repeat runs, not every such curve was filed as active; the % refers to the signal ratio; further: series mostly up to about 77 µM)
How it was run: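 Beta-lactamase reporter activity downstream of Smad binding elements was measured in stably transfected HEK 293T cells; compounds were incubated for 5 hr, substrate for 2 hr at room temperature.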

[14] = biological target: Thyrotropin-releasing hormone receptor (Homo sapiens) (UniProt P34981); assay: qHTS assay to identify small molecule antagonists of the thyrotropin-releasing hormone receptor (TRHR) signaling pathway (AID 1346877; active means well fitted inhibition curve with a large enough effect in the repeat runs, not every such curve was filed as active; further: series mostly up to about 51 µM)
Chain of Thyrotropin-releasing hormone receptor (Homo sapiens) (P34981 whole entry, looked up): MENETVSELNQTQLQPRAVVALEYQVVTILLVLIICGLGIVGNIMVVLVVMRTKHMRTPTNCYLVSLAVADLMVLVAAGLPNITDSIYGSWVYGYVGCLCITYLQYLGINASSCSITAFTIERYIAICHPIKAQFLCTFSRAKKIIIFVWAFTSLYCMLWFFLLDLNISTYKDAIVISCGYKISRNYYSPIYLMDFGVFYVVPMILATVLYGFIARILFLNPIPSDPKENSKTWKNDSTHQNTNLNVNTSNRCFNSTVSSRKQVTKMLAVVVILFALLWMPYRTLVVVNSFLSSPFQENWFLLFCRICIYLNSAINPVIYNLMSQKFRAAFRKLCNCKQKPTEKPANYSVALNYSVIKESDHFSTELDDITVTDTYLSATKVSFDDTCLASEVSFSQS
How it was run: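 Calcium signal in dye-loaded TRHR/HEK293 cells; compounds added 5 min before TRH (1 nM final); fluorescence monitored 3 min at 1 s steps.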

[15] = biological target: Thyrotropin-releasing hormone receptor (Homo sapiens) (UniProt P34981); assay: qHTS assay to identify small molecule agonists of the thyrotropin-releasing hormone receptor (TRHR) signaling pathway (AID 1346891; calls by dose curve;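 further: HEK293 cells expressing TRHR with calcium dye readout; series mostly up to about 58 µM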)
How it was run: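 Overnight-plated (18 h, 37 °C, 5% CO2) TRHR-Hek293 cells; 2 h calcium dye at 37 °C; compound in DMSO; 3-min kinetic fluorescence read.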

[16] = Human pregnane X receptor (PXR) small molecule agonists, qHTS cell viability counter screen (AID 1346977); further: nearly all actives have a fitted effect of over 50% in size
How it was run: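 After a 5hr pre-incubation, PXR-Luc HepG2 cells received compounds plus positive control in DMSO and were kept 24hr at 37C. Cell viability was quantified by fluorescence from CellTiter-Fluor added for the final hour.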

[17] = Caspase-3/7 induction in HepG2 cells by small molecules, qHTS assay (AID 1346978); further: nearly all actives have a fitted effect of over 15% in size; further: potency means the concentration at half of the fitted maximal effect
How it was run: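 Wild-type HepG2 cells (2,000/well) were settled 5 h at 37 C, 5% CO2, then exposed to compounds in DMSO for 17 h. Caspase-3/7 activity was read by luminescence 30 min after adding Caspase-Glo 3/7 reagent at room temperature.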

[18] = qHTS assay to identify small molecule agonists or antagonists of the thyroid stimulating hormone receptor (TSHR) signaling pathway - wild type cell line counter screen (AID 1259384; calls by dose curve)
How it was run: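 Wild-type HEK293 cells were plated 18 h at 37 C/5% CO2, pin-dosed with compound plus Ro20-1724 medium, held 30 min at room temperature, then given cAMP-d2 and anti-cAMP-cryptate; fluorescence was read after 1 h. Fifteen concentrations, triplicate.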

[19] = biological target: Thyrotropin receptor (Homo sapiens) (UniProt P16473); assay: qHTS assay to identify small molecule antagonists of the thyroid stimulating hormone receptor (TSHR) signaling pathway (AID 1259385; calls by dose curve; further: nearly all actives have a fitted effect of over 20% in size)
Chain of Thyrotropin receptor (Homo sapiens) (P16473 whole entry, looked up): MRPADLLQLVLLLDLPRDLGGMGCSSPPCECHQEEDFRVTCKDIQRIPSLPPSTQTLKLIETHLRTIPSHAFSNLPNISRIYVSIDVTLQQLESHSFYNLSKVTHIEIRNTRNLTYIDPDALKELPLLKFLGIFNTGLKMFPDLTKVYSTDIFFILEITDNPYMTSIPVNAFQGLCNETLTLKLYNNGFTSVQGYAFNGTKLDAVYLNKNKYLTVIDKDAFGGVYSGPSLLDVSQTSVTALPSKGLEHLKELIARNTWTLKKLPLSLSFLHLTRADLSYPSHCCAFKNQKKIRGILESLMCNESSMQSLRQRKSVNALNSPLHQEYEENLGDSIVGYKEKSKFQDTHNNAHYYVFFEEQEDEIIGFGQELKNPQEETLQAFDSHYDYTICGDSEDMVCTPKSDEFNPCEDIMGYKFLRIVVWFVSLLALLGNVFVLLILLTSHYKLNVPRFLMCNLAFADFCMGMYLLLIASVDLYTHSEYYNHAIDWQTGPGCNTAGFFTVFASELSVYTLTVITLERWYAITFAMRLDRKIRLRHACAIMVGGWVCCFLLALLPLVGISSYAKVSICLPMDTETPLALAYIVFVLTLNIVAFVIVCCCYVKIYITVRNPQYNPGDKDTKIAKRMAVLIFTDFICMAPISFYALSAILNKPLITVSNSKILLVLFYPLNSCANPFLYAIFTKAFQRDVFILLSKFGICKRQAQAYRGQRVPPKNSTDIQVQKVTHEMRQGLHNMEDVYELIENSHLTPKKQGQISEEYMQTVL
How it was run: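 TSHR-HEK293 cells were plated and held 18 h at 37C/5% CO2, then given compound plus Ro20-1724 and stimulated with TSH at 1.5 ng/mL final. After 30 min at room temperature, cAMP was detected with cAMP-d2/anti-cAMP-cryptate (1 h) by fluorescence.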

| Structure (SMILES) | Potency [1] | Potency [2] | Potency [3] | Potency [4] | Potency [5] | Potency [6] | outcome [7] | Potency [8] | Potency [9] | Potency [10] | Potency [11] | Potency [12] | Potency [13] | Potency [14] | Potency [15] | Potency [16] | Potency [17] | outcome [18] | Potency [19] |
| --- | --- | --- | --- | --- | --- | --- | --- | --- | --- | --- | --- | --- | --- | --- | --- | --- | --- | --- | --- |
| CC[N+](CC)(CC)Cc1ccccc1 | inactive | inactive | inactive | inactive | inactive | inactive | inactive | inactive | inactive | inactive | inactive | inactive | inactive | inactive | inactive | inactive | inactive |  |  |
| O=C1OC(=O)c2cccc3cccc1c23 | inactive | inactive | inactive | inactive |  | inactive | inactive | inactive | inactive | inactive | inactive | inactive | inactive | inactive | inactive | inactive | inactive | inactive | inactive |
| CCOC(=O)COc1ccc(C)cc1 | inactive | inactive | inactive | inactive | inactive | inactive | inactive | inactive | inactive | inactive | inactive | inactive | inactive | inactive |  |  | inactive | inactive | inactive |
| CC(C)(C)c1n[nH]c(=O)n(N)c1=O | inactive | inactive | inactive | inactive | inactive | inactive | inactive | inactive | inactive |  | inactive | inactive | inactive | inactive | inactive | inactive | inactive | inactive | inactive |
| C=C(c1ccc(C(=O)O)cc1)c1cc2c(cc1C)C(C)(C)CCC2(C)C | 8.41 µM (active) | inactive | 34.4 µM (active) and 33.5 µM (active) | 34.4 µM (active) and 29.8 µM (active) | inactive | inactive |  |  | 54.5 µM (active) |  | inactive | inactive | inactive |  |  | inactive | 68.6 µM (active) |  |  |
| CC(C)C(=O)OCc1ccccc1 | inactive | inactive | inactive | inactive | inactive | inactive | inactive | inactive | inactive | inactive | inactive | inactive | inactive |  |  | inactive | inactive | inactive | inactive |
| CC(C)=C1CC[C@@H](C)CC1=O | inactive | inactive | inactive | inactive | inactive | inactive | inactive | inactive | inactive | inactive | inactive | inactive | inactive |  |  | inactive | inactive | inactive | inactive |
